Experimental findings from PubChem BioAssay (NCI) are described below.

Test systems include HCT-15 colon; HT29 colon; SNB-75 CNS; SNB-19 CNS; U251 CNS; PC-3 prostate; SK-MEL-5 melanoma; UACC-62 melanoma; LOX IMVI melanoma; SK-MEL-28 melanoma.
Common to all, as to test: NCI-60 one-dose screen, 48 h (100 = growth as untreated, 0 = no growth, -100 = all killed)
Common to all, as to details: 10 µM unless noted

The panel holds about 83,000 compounds, 20% with a hit somewhere; the sample as a whole holds those more often.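 Percent growth is the endpoint: 0 to 100 indicates growth inhibition (40 means 60% inhibition), 0 means no net growth, and negative values indicate cell death.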 Unmarked numbers belong to inactive results. Activity calls are given as the source filed them. How the source made its calls: active means growth percent below 10; inactive means the rest.

For `O=C(c1ccccc1)c1c(/C=C/c2ccc(Cl)cc2)nc2ccccc2c1/C=C/c1cccs1`, the growth is 96.6% in the assay with HCT-15 colon; 100% in the assay on HT29 colon; 84.1% in the assay with SNB-75 CNS; 89.7% in the assay with SNB-19 CNS; 93.5% in the assay on U251 CNS; 91.8% with PC-3 prostate. The growth in the assay with SK-MEL-5 melanoma was 100%; with UACC-62 melanoma, 87.4%; in the assay on LOX IMVI melanoma it was 94.2%; with SK-MEL-28 melanoma, 102%.
Take `COc1ccc(/C=c2\nc3n(-c4ccccc4)c4nc5c6c(sc5c(=N)n4n-3c2=O)CCCC6)cc1`: the growth was 40.7% with HCT-15 colon; 109% in the assay on HT29 colon; 42.9% in the assay on SNB-75 CNS; 84.9% with SNB-19 CNS; 87.5% in the assay on U251 CNS; 63.5% in the assay on PC-3 prostate. Further, the growth in the assay with SK-MEL-5 melanoma was 70.8%; in the assay with UACC-62 melanoma, 74.1%; in the assay on LOX IMVI melanoma, 91.2%; with SK-MEL-28 melanoma, 102%.
With `COc1ccc(Cl)cc1NC(=O)C(Br)C(Br)C(=O)O` (stereo not given), the growth is 67.5% in the assay on HCT-15 colon; 108% in the assay with HT29 colon; 103% in the assay on SNB-75 CNS; 122% with SNB-19 CNS; 49.9% with U251 CNS; 56.3% in the assay with PC-3 prostate. In addition, the growth with SK-MEL-5 melanoma was -82.2% (active); with UACC-62 melanoma, 7.23% (active); in the assay with LOX IMVI melanoma it was -69.8% (active); with SK-MEL-28 melanoma it was 60.1%.
Regarding `O=C1Nc2ccc(F)cc2C12Nc1cc(Cl)ccc1S2` (stereo not given), the growth in the assay on HCT-15 colon is 82.3%; in the assay on HT29 colon it was 103%; in the assay on SNB-75 CNS it was 70.9%; with SNB-19 CNS it was 92.1%; in the assay on U251 CNS, 94.6%; with PC-3 prostate it was 57.3%. Moreover, the growth is 83.4% in the assay with SK-MEL-5 melanoma, 75.4% with UACC-62 melanoma, 85.6% with LOX IMVI melanoma and 118% in the assay with SK-MEL-28 melanoma.
In the case of `c1c[nH]c(CNC2CCCCC2)c1`, the growth is 104% with HCT-15 colon; 105% in the assay with HT29 colon; 108% in the assay with SNB-75 CNS; 119% in the assay on SNB-19 CNS; 102% in the assay with U251 CNS; 81.6% in the assay on PC-3 prostate. Besides, the growth was 118% with SK-MEL-5 melanoma, 110% with UACC-62 melanoma, 89.7% with LOX IMVI melanoma and 120% with SK-MEL-28 melanoma.
Take `Cc1c(C)c2c(c(C)c1OCC(=O)O)CC[C@@](C)(CCC[C@@H](C)CCC[C@@H](C)CCCC(C)C)O2`: the growth is -28.5% [50 µM] (active) with HCT-15 colon; 6.19% [50 µM] (active) with HT29 colon; 67.6% [50 µM] with SNB-75 CNS; 17% [50 µM] with SNB-19 CNS; -30.3% [50 µM] (active) in the assay with U251 CNS; -16% [50 µM] (active) in the assay on PC-3 prostate. For the same compound, the growth is -77.1% [50 µM] (active) in the assay with SK-MEL-5 melanoma, -75.2% [50 µM] (active) in the assay with UACC-62 melanoma, -83.9% [50 µM] (active) in the assay with LOX IMVI melanoma and -15.1% [50 µM] (active) in the assay on SK-MEL-28 melanoma.
As to `Cc1cccc(NC(=O)N/C(N)=N/c2nc(C)c(C)s2)c1`, the growth in the assay with HCT-15 colon was 22.2%; in the assay on HT29 colon, 18.9%; in the assay with SNB-75 CNS, -3.93% (active); in the assay on SNB-19 CNS, 65.4%; in the assay on U251 CNS, 45%; in the assay with PC-3 prostate, 62%. Moreover, the growth in the assay on SK-MEL-5 melanoma was 59.2%; with UACC-62 melanoma, 49.1%; with LOX IMVI melanoma it was 42.7%; with SK-MEL-28 melanoma, 60.7%.
As to `COc1ccccc1CNCCCN1C(=O)c2ccc3c4c(ccc(c24)C1=O)C(=O)N(CCCNCCCCN)C3=O`, the growth is 12.7% in the assay on HCT-15 colon; -23.9% (active) in the assay with HT29 colon; -95.3% (active) in the assay with SNB-75 CNS; -57.8% (active) with SNB-19 CNS; -67.4% (active) with U251 CNS; -11.8% (active) in the assay with PC-3 prostate. Moreover, the growth is -98.3% (active) with SK-MEL-5 melanoma, -60.1% (active) with UACC-62 melanoma, -16.3% (active) with LOX IMVI melanoma and -94.1% (active) in the assay on SK-MEL-28 melanoma.
With `O=C(NCCCNc1cc(-c2cn(-c3ccccc3)nc2-c2cccc(O)c2)ccn1)c1ccccc1`, the growth in the assay on HCT-15 colon was 1.17% (active); in the assay on HT29 colon it was -2.39% (active); in the assay with SNB-75 CNS, 23.1%; in the assay with SNB-19 CNS it was 65.7%; with U251 CNS it was 27.9%; in the assay on PC-3 prostate it was 27.2%. The growth in the assay with SK-MEL-5 melanoma is -37.8% (active); with UACC-62 melanoma, 23.6%; in the assay with LOX IMVI melanoma, 17.3%; in the assay with SK-MEL-28 melanoma, 4.17% (active).
Regarding `O=C(Nc1ccccc1-c1nc2ccccc2c(=O)[nH]1)c1cc2ccccc2[nH]1`, the growth was 98.6% in the assay with HCT-15 colon; 91.6% with HT29 colon; 63% with SNB-75 CNS; 93.4% in the assay on SNB-19 CNS; 92.3% in the assay on U251 CNS; 78.3% in the assay on PC-3 prostate. Moreover, the growth was 81.2% in the assay on SK-MEL-5 melanoma, 84.9% in the assay with UACC-62 melanoma, 88% in the assay on LOX IMVI melanoma and 99.9% in the assay on SK-MEL-28 melanoma.
As for `COc1ccc2c(c1)O/C(=C/c1ccc(OCC(=O)c3ccccc3)cc1)C2=O`, the growth in the assay on HCT-15 colon was 111%; in the assay on HT29 colon, 110%; in the assay on SNB-75 CNS it was 120%; in the assay on SNB-19 CNS it was 108%; in the assay with U251 CNS it was 108%; with PC-3 prostate, 96.2%. The growth in the assay with SK-MEL-5 melanoma was 125%; in the assay on UACC-62 melanoma, 96.3%; with LOX IMVI melanoma, 108%; in the assay with SK-MEL-28 melanoma, 132%.
